Screening results: PubChem, Broad Institute
Pf Dd2 inh = blocks growth of Plasmodium falciparum Dd2 parasites; 94,000 tested, 2.3% active; P. falciparum Dd2 growth, SYBR Green, 72 h; active compounds read low; activity change, % at 10 µM; in the data active means activity change below about -80%; inconclusive means no clear call, values can overlap the other calls
T cruzi growth-1 = T. cruzi proliferation inhibition | T. cruzi beta-gal in NIH3T3, GalScreen luminescence, 90 h | inhibition, % at 8.34 µM | 77,000 tested, 5.9% active;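 active means mean inhibition above about 93%, with at least 55% of replicates each passing it, limit read from the data, passing the limit was not always enough; inconclusive means only one of those two conditions holds; inactive means neither condition holds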
C diff HTS = C. difficile growth inhibition | Clostridium difficile clinical isolate growth, OD600, 24 h; active compounds read low | growth activity, negative = inhibition, % at 16 µg/mL (by protocol) | 86,000 tested, 0.25% active | AID 1259249;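 active means mean growth activity at or below -80% and every replicate also at or below -80%; inconclusive means mean at or below -80% but some replicate above -80%; inactive means mean growth activity above -80%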;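 further: 0% = DMSO wells and -100% = levofloxacin 16 µg/mL wells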
T cruzi growth-2 = inhibitors of T. cruzi proliferation | T. cruzi beta-gal in NIH3T3, GalScreen luminescence, 90 h | inhibition, % at 8.35 µM | 5,600 tested, 72% active | AID 651739 | shares compounds with T cruzi growth-1;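 active means mean replicate inhibition above about 95% and at least 55% of replicates individually reaching it, limit read from the data; inconclusive means only one of the two criteria is met; inactive means neither criterion is met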
T cruzi growth-3 = blocks T. cruzi growth in NIH3T3 host cells | T. cruzi beta-gal in NIH3T3, GalScreen luminescence, 90 h | inhibition, % at 2.09 µM | shares compounds with T cruzi growth-1 | 5,600 tested, 21% active;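 active means mean inhibition above about 95%, with at least 55% of replicates also reaching it, limit read from the data; inconclusive means meets just one of the two conditions; inactive means meets neither condition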;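 further: plate controls were neutral control median for no effect and positive control median for full effect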
3T3 cytotox = NIH/3T3 (mouse) viability loss. shares compounds with T cruzi growth-1. NIH/3T3 viability, CellTiter-Glo ATP luminescence, 90 h. cytotoxicity (signal decrease), % at 8.35 µM. 5,600 tested, 14% active;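 active means mean signal decrease across replicates above about 35% based on untreated-well scatter, with enough replicates individually passing, limit read from the data; inconclusive means no rule stated though some were filed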;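 further: 0% = median of neutral control wells and 100% = median of positive control wells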
3T3 cytotox 2 = cytotoxicity in mouse NIH/3T3 fibroblasts. AID 651744. 5,600 tested, 56% active. NIH/3T3 viability, CellTiter-Glo ATP luminescence, 90 h. shares compounds with T cruzi growth-1. inhibition, % at 24.9 µM;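 active means mean loss of cell viability signal at or above a set limit, and enough replicates individually reaching it; inconclusive means meets only the mean limit or only the replicate share; inactive means meets neither condition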;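 further: 0% = median of neutral control wells and 100% = median of positive control wells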
The depositor's hits bear a star; ? = inconclusive; . = no result shown. Most compounds without a hit are left out; they make up all but 6.8% or so of the library.

SMILES | Pf Dd2 inh | T cruzi growth-1 | C diff HTS | T cruzi growth-2 | T cruzi growth-3 | 3T3 cytotox | 3T3 cytotox 2
C[C@@H]1CCCCO[C@H](CN(C)C(=O)Nc2ccc3c(c2)OCO3)[C@@H](C)CN([C@H](C)CO)C(=O)c2cc(NC(=O)Cc3ccccc3)ccc2O1 | -32 | 38 | -3 | . | . | . | .
C[C@@H]1CCCCO[C@@H](CN(C)C(=O)CCC(F)(F)F)[C@H](C)CN([C@H](C)CO)C(=O)c2cc(NS(=O)(=O)c3cccs3)ccc2O1 | -14 | 30 | -4 | . | . | . | .
CN(C)C(=O)[C@@H]1[C@@H](CO)[C@@H]2Cn3c(ccc(-c4cccc(F)c4)c3=O)[C@@H]2N1C(=O)c1cnccn1 | . | 57 | -2 | . | . | . | .
C[C@H]1CN([C@@H](C)CO)C(=O)c2cccc(NC(=O)C3CCOCC3)c2O[C@@H]1CN(C)Cc1ccc(C(=O)Nc2ccccc2N)cc1 | -33 | . | 4 | . | . | . | .
C[C@@H]1CN([C@H](C)CO)C(=O)c2cc(NC(=O)Nc3ccccc3)ccc2O[C@@H]1CN(C)Cc1ccc(C(F)(F)F)cc1 | 0 | 29 | 0 | . | . | . | .
COCC(=O)N1[C@@H](CO)[C@@H](c2ccccc2)C12CN(C(=O)c1cccnc1)C2 | 4 | . | -7 | . | . | . | .
O=C(c1ccncc1)N1CCCCN2[C@H](CO)[C@H](c3ccc(C#Cc4ccccn4)cc3)[C@@H]2C1 | -7 | 33 | 2 | . | . | . | .
Cc1ccc(S(=O)(=O)Nc2cccc3c2O[C@@H](CN(C)Cc2ccc(C(=O)Nc4ccccc4N)cc2)[C@H](C)CN([C@@H](C)CO)C3=O)cc1 | -72 | . | 6 | . | . | . | .
O=C(C[C@@H]1C[C@@H]2c3cc(NS(=O)(=O)c4ccccc4)ccc3O[C@@H]2[C@H](CO)O1)N1CCCCC1 | -3 | 104* | -8 | 64 | 2 | 21 | 18
COc1ccc2c3c(n(C)c2c1)[C@@H](CO)N(C(=O)CC1CC1)CC31CN(C(=O)CC2CC2)C1 | 10 | . | -6 | . | . | . | .
O=S(=O)(c1cccc(F)c1)N1CC[C@@H]2[C@@H](CO)Nc3ccc(C#Cc4ccccc4F)cc3[C@@H]21 | -42 | ? | 1 | 104* | 112* | 3 | 7
C[C@H]1CN([C@@H](C)CO)C(=O)c2cc(NC(=O)CCC(F)(F)F)ccc2O[C@H]1CN(C)S(=O)(=O)c1ccc(F)cc1 | -1 | -2 | -15 | . | . | . | .
COc1ccc(S(=O)(=O)Nc2ccc3c(c2)CC(=O)N([C@@H](C)CO)C[C@@H](C)[C@@H](CN(C)S(C)(=O)=O)O3)cc1 | 0 | -10 | 1 | . | . | . | .
COc1cccc(-c2ccc3c(c2)O[C@H](CN(C)Cc2cncnc2)[C@H](C)CN([C@@H](C)CO)S3(=O)=O)c1 | 1 | 97* | -6 | ? | 58 | 31 | 64*
CN(C)CC(=O)N[C@@H]1CC[C@H](CCNC(=O)C2CC2)O[C@@H]1CO | 0 | . | -6 | . | . | . | .
N#C[C@H]1[C@@H](c2ccc(-c3ccc(F)cc3)cc2)[C@H](CO)N1C(=O)Cc1ccccc1 | -7 | ? | 6 | 106* | 61 | 17 | 77*
CC(C)CC#Cc1ccc2c(c1)O[C@H](CN(C)C(=O)NC1CCCC1)[C@H](C)CN([C@@H](C)CO)S2(=O)=O | 10 | 120* | -7 | 110* | 79 | 20 | 81*
C[C@H](CO)N1C[C@H](C)[C@H](CN(C)S(=O)(=O)c2ccccc2)Oc2ccc(NS(C)(=O)=O)cc2C1=O | -4 | 16 | . | . | . | . | .
COCC(=O)N(C)C[C@H]1Oc2ncc(C#Cc3ccc(OC)cc3)cc2C(=O)N([C@H](C)CO)C[C@H]1C | -1 | -13 | 2 | . | . | . | .
C[C@@H]1CN([C@@H](C)CO)C(=O)c2cccc(NC(=O)C3CC3)c2O[C@H]1CN(C)Cc1ccc(C(=O)Nc2ccccc2N)cc1 | -54 | 99* | 4 | 106* | 94 | -9 | 6
C[C@H](CO)N1C[C@H](C)[C@H](CN(C)S(=O)(=O)c2cn(C)cn2)Oc2ncc(C3=CCCCC3)cc2C1=O | 31 | . | -1 | . | . | . | .
CCCN(C)C[C@@H]1Oc2cc(C#Cc3ccccn3)ccc2S(=O)(=O)N([C@@H](C)CO)C[C@@H]1C | -77 | 52 | 6 | . | . | . | .
